TDP1 cell CPT – qHTS for Inhibitors of human tyrosyl-DNA phosphodiesterase 1 (TDP1): qHTS in cells in presence of CPT; chicken DT40 Tdp1-/-;hTDP1 cells + 20 nM CPT, ATP luminescence, 48 h; Potency, µM (series often up to 46.2 µM), without a hit: at the highest dose activity change, negative = growth inhibition, actives largely listed as inhibitors; hit rate 12% among 420,000; note: nearly all actives have a fitted effect of over 55% in size
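Cell growth measured by CellTiter-Glo luminescence after a minimum 48 h, 37 C compound exposure with 20 nM CPT in Tdp1-knockout DT40 cells stably expressing hTDP1, seeded 400/well; qHTS titration format.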
RORgamma inh – qHTS for inhibitors of ROR gamma transcriptional activity | Nuclear receptor ROR-gamma (Mus musculus), P51450 | Drosophila S2 Gal4-RORgamma UAS-luciferase reporter, 20 h | Potency, µM (highest dose often 53.6 µM), for inactives: at the highest dose activity change, negative = inhibition, usual class: inhibitors | hit rate 5.4% among 310,000 | AID 2551, 2010; note: nearly all actives have a fitted effect of over 60% in size
Target sequence (P51450 whole entry, looked up, the tested form may be a part): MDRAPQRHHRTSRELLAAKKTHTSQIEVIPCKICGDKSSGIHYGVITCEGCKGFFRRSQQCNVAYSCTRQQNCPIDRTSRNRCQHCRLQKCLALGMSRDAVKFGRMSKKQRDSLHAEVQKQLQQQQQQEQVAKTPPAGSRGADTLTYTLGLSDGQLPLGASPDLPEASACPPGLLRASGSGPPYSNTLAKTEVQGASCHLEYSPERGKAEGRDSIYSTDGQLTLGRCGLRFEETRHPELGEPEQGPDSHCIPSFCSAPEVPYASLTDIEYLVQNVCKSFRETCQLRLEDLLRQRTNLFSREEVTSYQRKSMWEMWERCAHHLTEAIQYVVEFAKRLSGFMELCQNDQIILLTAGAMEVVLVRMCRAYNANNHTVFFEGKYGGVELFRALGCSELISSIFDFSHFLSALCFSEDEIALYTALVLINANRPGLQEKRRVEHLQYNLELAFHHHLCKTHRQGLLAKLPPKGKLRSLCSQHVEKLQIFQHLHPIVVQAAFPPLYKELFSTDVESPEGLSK
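Drosophila Schneider cells stably carrying a metallothionein-driven Gal4 DBD–ROR gamma fusion and a UAS-Photinus luciferase reporter were exposed to compound for 1 hr, then induced with copper sulfate (700 uM final) for 20 hr at ambient temperature before luminescence reading.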
TDP1 cell noCPT – qHTS for Inhibitors of human tyrosyl-DNA phosphodiesterase 1 (TDP1): qHTS in cells in absence of CPT. Potency, µM (doses to about 46.2 µM), for inactives: top-dose activity change, negative = growth inhibition, hits mostly inhibitors. DT40 Tdp1-/- hTDP1 cells, no CPT, ATP luminescence, 48 h. hit rate 15% among 420,000; note: nearly all actives have a fitted effect of over 55% in size
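Compound effects on proliferation are scored in DT40 Tdp1-/-;hTDP1 cells in the absence of CPT. ATP levels (CellTiter-Glo luminescence) are recorded after a ≥48 hr, 37 °C incubation.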
Gal4-VP16 FLuc – VP16 counterscreen qHTS for inhibitors of ROR gamma transcriptional activity; hit rate 3.5% among 310,000; Drosophila S2 Gal4-VP16 UAS-luciferase, luminescence, 20 h; Potency, µM (highest dose often 53.6 µM), without a hit: at the highest dose activity, negative = inhibition, actives largely listed as inhibitors;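 note: Gal4-VP16 expression switched on by copper sulfate through the metallothionein promoter; nearly all actives have a fitted effect of over 50% in size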
TDP1 block – qHTS Assay for Inhibitors of Tyrosyl-DNA Phosphodiesterase (TDP1) | recombinant TDP1, AlphaScreen DNA substrate cleavage | Tyrosyl-DNA phosphodiesterase 1 (Homo sapiens), Q9NUW8 | AID 485290, 2010 | hit rate 0.28% among 350,000 | Potency, µM (highest dose often 130 µM), for the others: top-dose activity change, negative = inhibition, actives largely listed as inhibitors; note: nearly all actives have a fitted effect of over 40% in size
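Recombinant human Tdp1 (E. coli-expressed, 1 nM final) preincubated with compounds 15 min at room temperature, then 5'-biotin/3'-phosphotyrosine-FITC DNA substrate (15 nM final) added for 5 min. AlphaScreen beads (10 ug/ml final) added 10 min; cleavage lowers signal.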
* marks the source's active call; other numbers are inactive results; ? = inconclusive; . = not tested or not shown; [ ] = another dose, or the depositor's remark. Shown are actives, neighbours in structure and some others; about 19% of the full set was active somewhere. Calls come from the whole dose curve; as a rule, active = well fitted curve in the direction sought with a large enough effect; inconclusive = small, poorly fitted or top-dose-only effect, or another doubt; inactive = no such curve, though single readings can be large; an effect the other way counts as inactive or inconclusive. % is set by controls: 0 for no effect and ±100 for the full control effect; potency is the fitted concentration of half-maximal effect.

SMILES | TDP1 cell CPT | RORgamma inh | TDP1 cell noCPT | Gal4-VP16 FLuc | TDP1 block
COc1ccc(CCNC(=O)c2cc(Sc3cccc(Cl)c3)nc3ccccc23)cc1OC | 8.2µM* | . | 7.3µM* | . | 3%
C=CCn1c(SCC(=O)N2CCN(C(=O)OCC)CC2)nc2c([nH]c3ccccc32)c1=O | ? | . | 16µM* | . | .
Cc1ccc2cccc(OCc3ccccc3)c2n1 | 11% | 14µM* | -12% | -1% | 3%
COc1ccccc1N1CCN(c2nc3ccccc3nc2C(C#N)C(=O)OC(C)C)CC1 (stereo not given) | ? | 6%[0.365 µM] | 21µM* | . | 10%
Cc1cccc(N=Cc2c(O)cc(C)oc2=O)c1 | -5% | 3% | -15% | -15% | 5%
CCN(CC)CCN1CCN(c2cncc(-c3ccc4ccccc4c3)n2)CC1 | 12µM* | . | 16µM* | . | .
Cc1ccc(/C=C/C(=O)c2c(C)nc3ccccn23)cc1 | 16µM* | 14µM* | 16µM* | ? | -2%
C[C@@H]1C(=O)OC[C@H]1NC(=O)OCc1ccccc1 | 7% | . | 16% | . | 0%
CCN(Cc1ccncc1)S(=O)(=O)c1ccc(C(C)=O)cc1 | 16µM* | 31% | 12µM* | 7.9µM* | 7%
Cc1ccc(NC(=O)CCc2c(C)nn(-c3ccc(N4CCCCC4)nn3)c2C)cc1 | ? | -22% | -18% | ? | 6%
COc1ccc(C)c2sc(NC(=O)CCS(=O)(=O)c3ccccc3)nc12 | 23µM* | -10% | 16µM* | ? | 7%[56.1 µM]
COc1ccc(Nc2ncc(C(=O)N3CCC(C(N)=O)CC3)c3ccccc23)cc1 | 0% | 3% | -1% | 9% | -1%
Cc1nc(SCC(=O)NC2CC2)c2c(C)c(C)sc2n1 | ? | 2% | ? | 4% | 6%
CCN=C1S/C(=C\c2ccc(N3CCOCC3)cc2C)C(=O)N1CC | 2.9µM* | ? | 2.3µM* | 19% | 0%
CC1(C)c2ssc(=S)c2-c2ccccc2N1C(=O)CSC1=NCCS1 | ? | 11µM* | ? | 0% | 14%
S=c1[nH]nc(Cc2cccs2)n1-c1cccc2ccccc12 | -4% | 4µM* | ? | ? | 8%
COCCCNCC#CCOc1ccc(OC)cc1 | ? | -5% | ? | -14%[10 µM] | 0%
Cc1sc2ncnc(N3CCN(S(=O)(=O)c4ccccc4)CC3)c2c1C | 8.2µM* | . | 6.5µM* | . | 1%
CNS(=O)(=O)c1cccc(C(=O)OCC(=O)Nc2ccc(OC)cc2[N+](=O)[O-])c1 | 33µM* | 7% | 6.5µM* | 3% | -2%
COCC(=O)N1CCC2(CC1)CN(C(=O)Nc1ccccc1)C2 | 15% | 0% | -4% | 2% | .
O=C(CCc1ccccc1)c1ccc2c(c1)OCCCO2 | -9% | 0% | -2% | 2% | .
Clc1ccc(SCCCCN2CCOCC2)cc1 | -28% | 2% | -29% | -13% | -9%
CN(c1ccc(F)cc1)S(=O)(=O)c1ccc(Cl)c(C(=O)NCc2ccco2)c1 | ? | . | ? | . | 2%
O=c1oc(-c2ccccc2)nc2c1C1(CCCCC1)Cc1ccccc1-2 | -3% | -25% | -13% | -1% | -2%
O=[n+]1c2c(n([O-])c3ccccc31)CCC2 | -4% | -12% | -5% | 21% | -2%
SMILES | TDP1 cell CPT | RORgamma inh | TDP1 cell noCPT | Gal4-VP16 FLuc | TDP1 block
COc1ccc(-c2c(C#Cc3ccsc3)c3cc(-c4ccc(C(N)=O)cc4)ccc3n2C)cc1 | 23µM* | . | ? | . | 0%
CCCNC(=O)C(=O)Nc1ccc2c(c1)N(S(=O)(=O)c1cccs1)CCC2 | 15µM* | . | 23µM* | . | -1%
C/C(=N\Nc1nc(C)cc(-c2ccccc2)n1)c1cccc(N)c1 | ? | 11µM* | 21µM* | 16µM* | .
Cc1noc(C)c1CSCC(=O)N(C)CC(=O)Nc1ccc(Cl)cc1 | ? | 38% | ? | -9% | 2%
COc1ccccc1OCC(=O)Nc1ccccc1C(=O)Nc1cccc(C(=O)O)c1 | 3% | -1% | -20% | 0% | 5%[56.1 µM]
N#C/C(=N\Nc1ccc(S(=O)(=O)N2CCCCC2)cc1)C(N)=S | ? | ? | ? | -22% | 6%
CCCOc1cccc(C2C(C(=O)c3ccc(C)o3)=C(O)C(=O)N2c2nc(C)c(C(C)=O)s2)c1 (stereo not given) | ? | 14µM* | 23µM* | -2% | 10%[56.1 µM]
CCc1c(C)sc2c1CCN(C(=O)Nc1ccccc1C(F)(F)F)C2c1ccccc1 (stereo not given) | ? | . | 7.3µM* | . | 1%
CCOC(=O)c1c(C)[nH]c(C(=O)OC(C)C(=O)Nc2ccccc2OC)c1C (stereo not given) | 16µM* | -17% | ? | -8% | 5%[56.1 µM]
COc1ccc(C(C(=O)Nc2ccc(C(C)C)cc2)N(C)C(=O)c2ccc(=O)[nH]c2)cc1 (stereo not given) | ? | 18µM* | ? | -2% | 0%
COc1ccc(/C=C/C(=O)Nc2cc(S(=O)(=O)N3CCOCC3)ccc2OC)cc1 | -27% | . | -16% | . | 1%
CCOC(=O)c1ccccc1NC(=O)Cc1sc(-c2cccnc2)nc1-c1ccc(C)cc1 | . | 35% | . | -11% | 6%
Cc1ccccc1NC(=O)CN(C)S(=O)(=O)c1ccc2c(c1)n(C)c(=O)c(=O)n2C | -2% | 5% | 1% | -10% | 0%
O=C(Cc1cccs1)N1CCN(c2cccc(Cl)c2)CC1 | -19% | -6% | -25% | 8% | -6%
Cc1ccc(Cl)cc1NC(=O)C1CCCN(S(C)(=O)=O)C1 (stereo not given) | 8% | -4% | 7% | -2% | 4%
CC(=O)N1CCN(C(=O)c2ccc(Cl)c(NC(=O)c3cccs3)c2)CC1 | -6% | . | 2% | . | .
Cc1ccc(S(=O)(=O)N2CCCC2CNC(=O)C(=O)Nc2ccc(F)cc2F)cc1 (stereo not given) | 23µM* | . | 15µM* | . | 1%
COc1cccc(NC(=O)Cn2cc(S(=O)(=O)Cc3ccccc3F)c3ccccc32)c1 | 16µM* | . | 18µM* | . | 5%
CCOC1=C2CN(S(=O)(=O)c3ccc(C)cc3)C(c3ccccc3)CC2N(S(=O)(=O)c2ccccc2Cl)C(c2ccccc2)C1 (stereo not given) | 10% | . | -4% | . | .
CCS(=O)(=O)N1Cc2ccccc2CC1C(=O)Nc1nc2ccccc2s1 (stereo not given) | ? | 3.5µM* | 16µM* | 4.5µM* | 7%
Cc1nn(CC(=O)NCc2cccs2)c(=O)c2nn(-c3ccccc3)c(C)c12 | 11% | 7% | 11% | -4% | 2%
C=CC[C@@H](CC(=O)N[C@@H](CO)Cc1ccccc1)C(=O)N[C@H](COC(=O)[C@@H](CC=C)Cc1ccc(F)cc1)Cc1c[nH]c2ccccc12 | ? | . | ? | . | 2%
CN(C(=O)COC(=O)c1n[nH]c2ccccc12)c1ccccc1 | 6% | 11% | 11% | -7% | -1%
COC(=O)c1sc(Nc2ccccc2)nc1C | -18% | 12% | -10% | 2% | 4%
Cc1cccc(-n2ncc(C#N)c2N)c1 | -9% | ? | -5% | ? | 3%

Compound activity: PubChem, National Center for Advancing Translational Sciences (NCATS)
